Inconclusive results are not listed. Calls of active or inactive are those of the source. Calls come from the whole dose curve; as a rule, active = well fitted cell-killing curve with a large enough effect; inconclusive = small, poorly fitted or top-dose-only effect; inactive = flat fitted curve, though single readings scatter.
Experiment: qHTS of pediatric cancer cell lines to identify multiple opportunities for drug repurposing: Primary screen for U-2 OS cells (AID 1347096); note: nearly all actives have a fitted effect of over 50% in size
Conditions: U-2 OS viability, CellTiter-Glo luminescence, 48 h; series mostly up to 46 µM; activity change, negative = cytotoxic: at the top concentration
Description: Drug repurposing or repositioning has been offered as a strategy for drug development in oncology programs. This approach has special potential for childhood cancers and other rare or orphan diseases, where the expected return on new drug development has been a disincentive to pharmaceuticals.
In this project we exploit the poly-pharmacology of drugs to discover new indications via phenotypic screening of a panel of 19 well-characterized cell lines derived from solid tumors seen in children and adolescents. The goal is to identify approved drugs with previously unrecognized anticancer properties that has the potential to reveal new mechanisms and biological processes involved in carcinogenesis or drug resistance. We employed a titration-based paradigm (quantitative high-throughput screening or qHTS), where all compounds were tested at multiple concentrations for their effect on cell viability. Concentration-response curves (CRCs) were derived directly from the primary screen, and both potency and efficacy values were used to identify compounds with robust bioactivity profiles. We screened the NIH Chemical Genomics Center (NCGC) Pharmaceutical Collection (NPC) and Mechanism Interrogation Plate (MIPE) small molecule collections of approved and investigational compounds against these cell lines; and measured metabolically active cells after 48 hours of compound treatment as a proxy for cell viability.
Assay Submitter: Nathalia J. Martinez, National Center for Advancing Translational Sciences, National Institutes of Health, Rockville, MD, USA; email: natalia.martinez@nih.gov
[1] Shen, M et al. Quantitative high-throughput phenotypic screening of pediatric cancer cell lines identifies multiple opportunities for drug repurposing. Oncotarget 2017 Dec 19;9(4):4758-4772. PMID 29435139.
The cells were obtained from University of North Carolina (UNC), Pediatric Preclinical Testing Program (PPT), and Coriell Institute (CI).
qHTS cell viability assay:
Cells were assayed in growth media at a density of 500-1,000 cells/well. Five microliters of cells were dispensed into 1,536-well, white, solid-bottom, TC-treated plates (Greiner Bio One) using a multidrop dispenser and incubated at 37 degrees C, 5% CO2, under a humidified atmosphere for 5 hours. Twenty-three nanoliters of compounds and controls (neutral control DMSO or positive control bortezomib at final concentration of 2.3 µM) were subsequently transferred by Kalypsys pintool. For primary screens, the MIPE collection was tested at 11-point dilutions (final concentrations range from 0.78 nM to 46 µM) and the NPC collection at 8-point dilutions (final concentrations range from 0.59 nM to 46 µM). Compounds tested in follow-up screens were assayed at 11-point dilutions. Cells were incubated for 48 hours, followed by addition of 3 µL of CellTiter-Glo (Promega). After a 15 min incubation at room temperature, samples were analyzed for luminescence intensity using a ViewLux High-throughput CCD imager equipped with clear filters.
Potency is the fitted concentration of half-maximal effect.

Row | Structure (SMILES) | activity change, negative = cytotoxic | Potency
1 | CC1(C)CCC[C@@]2(C)[C@@H]1CC[C@@]1(C)OC(=O)C[C@H]21 | -0.265% (inactive) | –
2 | N#CC(=C(N)Sc1ccccc1N)C(C#N)=C(N)Sc1ccccc1N | -25.6% (inactive) | –
3 | CC(C)(Cc1ccc2ccccc2c1)NC[C@@H](O)COc1cccc(Cl)c1C#N | 10.6% (inactive) | –
4 | CCC(=O)O[C@]1(C(=O)CO)CC[C@H]2[C@@H]3CCC4=CC(=O)CC[C@]4(C)[C@@H]3CC[C@@]21C | 16.4% (inactive) | –
5 | COc1ccc2c3c1OC1C[C@@H](O)C=C[C@@]31CCN(C)C2 (stereo not given in full) | 4.51% (inactive) | –
6 | CC(C)C[C@H](CC(=O)O)C(=O)N[C@@H](Cc1c[nH]c2ccccc12)C(=O)N[C@@H](C)c1ccccc1 | -9.51% (inactive) | –
7 | O=C1NC(=O)C(=Cc2ccc(-c3ccc(F)cc3)o2)S1 | -16.8% (inactive) | –
8 | CON=C(C(=O)N[C@@H]1C(=O)N2C(C(=O)OCOC(=O)C(C)(C)C)=C(C=Cc3scnc3C)CS[C@H]12)c1csc(N)n1 | 14% (inactive) | –
9 | CC1(C)Cc2c(sc(NC(=S)NC(=O)c3ccccc3)c2C(=O)O)CO1 | 9.37% (inactive) | –
10 | COc1cc2c(cc1OC)CN(CCc1ccc(NC(=O)c3cc(OC)c(OC)cc3NC(=O)c3cnc4ccccc4c3)cc1)CC2 | -0.0284% (inactive) | –
11 | CC#CCn1c(N2CCC[C@@H](N)C2)nc2c1c(=O)n(Cc1nc(C)c3ccccc3n1)c(=O)n2C | 12.4% (inactive) | –
12 | O=C(Nc1ccccc1Br)N[C@@H]1CCN(c2ccc(C(F)(F)F)cn2)C1 | 14% (inactive) | –
13 | O=C(Nc1cc(Cl)cc2c1[nH]c1cnccc12)c1cccnc1 | 7.65% (inactive) | –
14 | N#C[C@H]1C[C@H]2C[C@@H]2N1C(=O)[C@@H](N)C12CC3CC(CC(O)(C3)C1)C2 | 15.6% (inactive) | –
15 | CC1(C)CCC(CN2CCN(c3ccc(C(=O)NS(=O)(=O)c4ccc(NCC5CCOCC5)c([N+](=O)[O-])c4)c(Oc4cnc5[nH]ccc5c4)c3)CC2)=C(c2ccc(Cl)cc2)C1 | – | 18.7 µM (active)
16 | O=C(O)C(O)Cc1ccc(O)c(O)c1 (stereo not given) | 5.16% (inactive) | –
17 | CN(C)Cc1cccc(N=C(c2ccccc2)c2c(O)[nH]c3cc(C(=O)N(C)C)ccc23)c1 | -23.3% (inactive) | –
18 | CCN(CC)CCOC(=O)c1ccc(N)cc1 | 12.7% (inactive) | –
19 | O=C(O)c1ccc(-c2c[nH]c3ncc(-c4ccccc4)cc23)cc1C1CCCC1 | 1.09% (inactive) | –
20 | CC(C)(C)Cn1c(N)nc2ccc(-c3[nH]c(C(C)(C)C)nc3-c3ccc(F)cc3)nc21 | -4.96% (inactive) | –

Row | Structure (SMILES) | activity change, negative = cytotoxic | Potency
21 | CC(C)(C)c1cc(C(=O)O)c(NC(=O)Nc2ccc3[nH]ncc3c2)s1 | -4.96% (inactive) | –
22 | COc1cc(Nc2ncc(F)c(Nc3ccc4c(n3)NC(=O)C(C)(C)O4)n2)cc(OC)c1OC | 5.89% (inactive) | –
23 | CC(=O)c1ccc(S(=O)(=O)NC(=O)NC2CCCCC2)cc1 | 13.5% (inactive) | –
24 | O=C(O)[C@H]1O[C@H](Oc2cc3oc(-c4ccccc4)cc(=O)c3c(O)c2O)[C@H](O)[C@@H](O)[C@H]1O | 9.99% (inactive) | –
25 | CC(=O)N[C@@H](CS)C(=O)O | 10.8% (inactive) | –
26 | N#CC1(c2ccc(NC(=O)c3cccnc3NCc3ccncc3)cc2)CCCC1 | -4.6% (inactive) | –
27 | COc1ccc(-c2coc3cc(O)cc(O)c3c2=O)cc1 | 14.4% (inactive) | –
28 | CO[C@H]1C=CO[C@@]2(C)Oc3c(C)c(O)c4c(O)c(c5c(c4c3C2=O)NC2(CCN(CC(C)C)CC2)N=5)=NC(=O)C(C)=CC=C[C@H](C)[C@H](O)[C@@H](C)[C@@H](O)[C@@H](C)[C@H](OC(C)=O)[C@H]1C | -20.5% (inactive) | –
29 | COc1cccc([C@@H](C)NCCCc2ccccc2Cl)c1 | -9.41% (inactive) | –
30 | COc1cc(N2CCC(N3CCN(C)CC3)CC2)ccc1Nc1ncc(Cl)c(Nc2ccccc2S(=O)(=O)C(C)C)n1 | 9.05% (inactive) | –
31 | Clc1ccc(Cn2c(CN3CCCC3)nc3ccccc32)cc1 | 0.196% (inactive) | –
32 | N[C@@]1(C(=O)O)CS(=O)(=O)[C@H]2[C@H](C(=O)O)[C@H]21 | -18.1% (inactive) | –
33 | CCN1CCC[C@H]1CNC(=O)c1cc(S(N)(=O)=O)ccc1OC | 13.8% (inactive) | –
34 | CCNc1cc(NC2CCC(O)CC2)nc(Nc2ccc3c(ccn3Cc3ccccc3)c2)n1 (stereo not given) | -21.1% (inactive) | –
35 | COC[C@@H](c1ccc(C(F)(F)F)cc1)N1CCN(C2(C)CCN(C(=O)c3c(C)ncnc3C)CC2)C[C@H]1C | -14.7% (inactive) | –
36 | CCC(CC)[C@H](NC(C)=O)[C@@H]1[C@H](O)[C@@H](C(=O)O)C[C@@H]1N=C(N)N | 9.37% (inactive) | –
37 | CC(=O)O[C@]1(C(C)=O)CC[C@@H]2[C@@H]3C[C@H](C)C4=CC(=O)CC[C@]4(C)[C@H]3CC[C@@]21C | -10.3% (inactive) | –
38 | O=c1ccn([C@@H]2O[C@H](CO)[C@H](O)[C@H]2O)c(=O)[nH]1 | 7.01% (inactive) | –
39 | COc1cccc2c1CCCC2CCCN1CCN(C2CCCCC2)CC1 (stereo not given) | -13.8% (inactive) | –
40 | C[N+](C)(C)CC(=O)O | 5.39% (inactive) | –
